Rows were chosen to be rich in hits. Some 0.54% of all compounds tested hit in one or more screens of this group.
BH1578 lux ind: quorum light induction in luxS cqsA deficient V. cholerae. 0.16% of 350,000 active. V. cholerae BH1578 lux reporter, luminescence, 6 h. activation, % at 18.7 µM; in the data active = activation mostly above about 9.7%, no sharp cut-off
BioA inh: BioA (M. tuberculosis) enzyme inhibition; purified M. tuberculosis BioA enzyme, plate reader; inhibition, % at 9.99 µM; 0.096% of 360,000 active; AID 602481; in the data active = inhibition above about 40%
FadD28 FP inh: inhibitors of Mycobacterium tuberculosis FadD28 bisubstrate binding; FadD28 bisubstrate probe binding, fluorescence polarization; inhibition, % at 12.5 µM; 0.22% of 360,000 active; in the data active = inhibition above about 8.5%, passing the limit was not always enough
TcdB inh: inhibitors of Clostridioides difficile toxin B glycohydrolase; P18177; TcdB glycohydrolase enzymatic assay, plate reader; inhibition, % at 9.99 µM; 0.24% of 350,000 active; in the data active = inhibition above about 10%
Target sequence (P18177 whole entry, looked up): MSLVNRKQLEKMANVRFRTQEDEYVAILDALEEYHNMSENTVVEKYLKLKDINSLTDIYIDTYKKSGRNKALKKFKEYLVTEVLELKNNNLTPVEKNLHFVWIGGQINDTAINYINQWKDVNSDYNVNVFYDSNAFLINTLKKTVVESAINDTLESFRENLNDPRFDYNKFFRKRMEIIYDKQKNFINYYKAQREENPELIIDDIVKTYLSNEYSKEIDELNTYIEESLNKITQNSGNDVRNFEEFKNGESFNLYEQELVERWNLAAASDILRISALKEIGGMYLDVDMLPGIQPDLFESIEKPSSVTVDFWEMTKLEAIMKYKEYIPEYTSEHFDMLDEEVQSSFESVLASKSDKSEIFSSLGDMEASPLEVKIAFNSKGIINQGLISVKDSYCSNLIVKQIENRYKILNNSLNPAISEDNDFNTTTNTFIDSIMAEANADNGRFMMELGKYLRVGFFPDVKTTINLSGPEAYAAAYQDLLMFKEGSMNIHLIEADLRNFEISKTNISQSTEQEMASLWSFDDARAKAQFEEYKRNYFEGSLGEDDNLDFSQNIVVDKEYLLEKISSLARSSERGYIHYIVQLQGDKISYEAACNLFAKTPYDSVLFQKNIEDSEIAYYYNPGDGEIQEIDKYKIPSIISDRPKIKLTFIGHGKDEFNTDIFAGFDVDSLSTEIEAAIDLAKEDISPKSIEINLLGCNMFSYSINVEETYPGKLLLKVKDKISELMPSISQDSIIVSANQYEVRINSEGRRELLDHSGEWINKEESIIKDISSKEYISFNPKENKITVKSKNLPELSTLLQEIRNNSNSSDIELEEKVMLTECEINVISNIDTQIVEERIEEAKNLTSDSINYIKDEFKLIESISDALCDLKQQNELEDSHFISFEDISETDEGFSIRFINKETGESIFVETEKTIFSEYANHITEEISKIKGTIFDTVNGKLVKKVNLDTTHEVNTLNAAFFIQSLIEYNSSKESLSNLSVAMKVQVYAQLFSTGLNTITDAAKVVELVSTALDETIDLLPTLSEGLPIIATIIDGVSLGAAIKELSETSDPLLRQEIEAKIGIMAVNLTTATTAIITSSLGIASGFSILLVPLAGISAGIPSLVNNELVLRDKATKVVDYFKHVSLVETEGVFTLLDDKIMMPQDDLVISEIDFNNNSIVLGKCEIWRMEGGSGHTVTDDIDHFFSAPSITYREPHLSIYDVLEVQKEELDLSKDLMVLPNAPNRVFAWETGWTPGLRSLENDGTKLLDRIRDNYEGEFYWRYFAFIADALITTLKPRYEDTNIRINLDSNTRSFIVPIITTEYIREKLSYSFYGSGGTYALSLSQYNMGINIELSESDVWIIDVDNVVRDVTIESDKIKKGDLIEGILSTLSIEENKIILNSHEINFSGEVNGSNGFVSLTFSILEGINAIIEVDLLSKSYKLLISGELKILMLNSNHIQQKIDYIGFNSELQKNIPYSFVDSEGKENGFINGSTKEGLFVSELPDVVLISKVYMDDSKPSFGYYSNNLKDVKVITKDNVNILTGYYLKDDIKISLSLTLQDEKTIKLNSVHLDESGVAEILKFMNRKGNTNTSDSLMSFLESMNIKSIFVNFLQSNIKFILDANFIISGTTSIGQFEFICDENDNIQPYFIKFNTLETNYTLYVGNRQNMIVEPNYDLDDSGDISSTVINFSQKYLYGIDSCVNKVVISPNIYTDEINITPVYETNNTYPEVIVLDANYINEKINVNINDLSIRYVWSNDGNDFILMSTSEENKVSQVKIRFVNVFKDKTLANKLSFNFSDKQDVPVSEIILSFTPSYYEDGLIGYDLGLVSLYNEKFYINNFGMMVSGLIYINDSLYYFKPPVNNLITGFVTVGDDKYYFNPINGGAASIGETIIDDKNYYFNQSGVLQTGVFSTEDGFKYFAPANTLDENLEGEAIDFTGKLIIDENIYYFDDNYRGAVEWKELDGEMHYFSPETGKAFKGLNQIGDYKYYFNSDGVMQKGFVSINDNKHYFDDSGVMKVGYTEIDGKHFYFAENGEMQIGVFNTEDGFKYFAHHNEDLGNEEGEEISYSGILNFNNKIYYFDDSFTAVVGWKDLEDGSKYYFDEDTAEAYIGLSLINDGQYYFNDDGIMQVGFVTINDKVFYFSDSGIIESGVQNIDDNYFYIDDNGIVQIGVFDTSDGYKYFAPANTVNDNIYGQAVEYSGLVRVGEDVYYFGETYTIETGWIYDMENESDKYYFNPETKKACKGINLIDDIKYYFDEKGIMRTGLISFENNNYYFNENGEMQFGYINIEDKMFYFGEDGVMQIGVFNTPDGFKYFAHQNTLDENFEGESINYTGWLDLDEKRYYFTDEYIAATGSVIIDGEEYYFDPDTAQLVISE
Each line names hits and unclear results; the compound was inactive in the other large screens; ! = not confirmed by another sample.

O=C(O)c1ccc(NS(=O)(=O)c2ccc3c(c2)C2C=CCC2C(c2ccccc2F)N3)cc1 (configuration not stated)	FadD28 FP inh 42.7 (no result: BioA inh)
CC(C)OC(=O)C1C2C=CC3(CN(CC4CCCO4)C(=O)C13)O2 (configuration not stated)	BH1578 lux ind 21 (no result: TcdB inh)
COc1cccc(CN2[C@H](CO)[C@H](c3ccccc3)C23CN(C(=O)C2CCOCC2)C3)c1	none (no result: BH1578 lux ind, BioA inh, FadD28 FP inh)
Cc1ccc(S(=O)(=O)Nc2ccc3c(c2)C(=O)N([C@H](C)CO)C[C@@H](C)[C@@H](CN(C)S(=O)(=O)c2ccc(Cl)cc2)O3)cc1	none (no result: BH1578 lux ind, BioA inh, FadD28 FP inh)
CCN1CCN(Cc2ccc(NC(=O)c3cc(NC(=O)C(=O)c4c[nH]c5ccccc45)cc(OC)c3)cc2C(F)(F)F)CC1	FadD28 FP inh 65.9!
COc1ccccc1CNC(=O)C[C@H]1CC[C@H](NC(=O)CN(C)C)[C@@H](CO)O1	none (no result: BH1578 lux ind, FadD28 FP inh)
C[C@H](CO)N1C[C@H](C)[C@@H](CN(C)Cc2ccc3c(c2)OCO3)Oc2cc(C#CCN(C)C)ccc2S1(=O)=O	none (no result: BH1578 lux ind, FadD28 FP inh)
O=C(CN1CCCCC1)Nc1ccc(Br)cc1[N+](=O)[O-]	BH1578 lux ind 47.7
CC(C)NC(=O)N(C)C[C@H]1Oc2ccc(NS(=O)(=O)c3cn(C)cn3)cc2C(=O)N([C@@H](C)CO)C[C@H]1C	none (no result: BH1578 lux ind, FadD28 FP inh)
N#CCCN(C(=O)COC(=O)c1cc(=O)c2ccccc2o1)c1ccccc1	TcdB inh 10
C=CCn1c(C)cc(C(=O)COC(=O)CCc2cc(OC)c(OC)c(OC)c2)c1C	TcdB inh 12
CSc1nc(-c2ccc(Cl)cc2Cl)[nH]c(=O)c1C#N	TcdB inh 12.6
CCN1[C@@H]2c3ccc(-c4cccc(F)c4)c(=O)n3C[C@@H]2[C@@H](CO)[C@@H]1C(=O)OC	none (no result: BH1578 lux ind, BioA inh, FadD28 FP inh)
COCC(=O)Nc1ccc2c(c1)C(=O)N(C)C[C@@H](OC)[C@H](C)CN(C)[C@H](C)CO2	none (no result: BH1578 lux ind, FadD28 FP inh)
O=C(NC1CCCN(Cc2ccccc2F)C1)c1cccs1 (configuration not stated)	none
Cn1c(=O)c2[nH]c(=S)n(Cc3ccccc3)c2n(C)c1=O	TcdB inh 50 (no result: BH1578 lux ind, BioA inh)
CC(C)(c1cc(Br)c(O)c(Br)c1)c1cc(Br)c(O)c(Br)c1	FadD28 FP inh 20.1
Cc1ccc2nc(-c3ccc4c(c3)OCCO4)cn2c1	TcdB inh 26
O=C(CN1C(=O)NC2(CCOc3ccccc32)C1=O)c1ccc(Br)cc1 (configuration not stated)	FadD28 FP inh 21
O=C(Cc1ccccn1)N1CC(=O)N2[C@H](CO)[C@@H](c3ccc(C#CC4CCCC4)cc3)[C@@H]2C1	none (no result: BH1578 lux ind, BioA inh, FadD28 FP inh)
COC(=O)C[C@@H]1CC[C@H]2[C@@H](COC[C@@H](O)CN2C(=O)Nc2cccc(F)c2)O1	none (no result: BH1578 lux ind, FadD28 FP inh)
CNC[C@@H]1OCCCC[C@@H](C)Oc2ccc(N(C)C)cc2C(=O)N([C@H](C)CO)C[C@H]1C	none (no result: BH1578 lux ind, FadD28 FP inh)
CC(=O)N1[C@@H](CO)[C@@H](c2ccccc2)C12CN(C(=O)Cc1ccccc1)C2	none (no result: BH1578 lux ind, BioA inh, FadD28 FP inh)
CCN(CC)c1ccc2nc3ccc(N)cc3[n+](-c3ccccc3)c2c1	FadD28 FP inh 48.2
CC(=O)OCCCCCCCCCCC[N+]1(C)CCCCC1	none (no result: BioA inh)
O=C(NNc1ccc(-c2csnn2)cc1)c1cc(Cl)cc(Cl)c1	TcdB inh 18
N/C(=N\N=C\c1ccc(O)cc1)c1nonc1N	TcdB inh 28 (no result: BioA inh)
C[C@@H]1CN([C@@H](C)CO)C(=O)c2cc(NC(=O)c3ccncc3)ccc2O[C@@H](C)CCCCO[C@@H]1CN(C)S(=O)(=O)c1cn(C)cn1	none (no result: BH1578 lux ind, FadD28 FP inh)
CC(C)OC(=O)C1C2C=CC3(CN(C(C)c4ccc(Br)cc4)C(=O)C13)O2 (configuration not stated)	none
CCOC(=O)c1sc(NC(=O)Nc2ccc(Cl)cc2)cc1C	FadD28 FP inh 25 (no result: TcdB inh)
O=C(NCc1cccc(Cl)c1)c1ccc(-c2csnn2)cc1	none
O=c1[nH][nH]c2c([N+](=O)[O-])ccc(F)c12	none (no result: BH1578 lux ind, BioA inh, FadD28 FP inh)
CCC(C(=O)NC1CCCCC1)n1c(SCc2ccccc2F)nc2ccncc21 (configuration not stated)	FadD28 FP inh 9.3
CC(=O)c1ccc(C(=O)N2CCCC(C(=O)c3cc(F)ccc3F)C2)s1 (configuration not stated)	none
COCCCNC1=C(Cl)C(=O)c2ccccc2C1=O	none
COC(=O)COc1ccc(Cl)cc1C1Nc2ccccc2C(=O)N1c1ccc(OC)cc1 (configuration not stated)	FadD28 FP inh 23.4
C[C@@H]1CN([C@@H](C)CO)C(=O)c2cc(-c3ccccc3F)cnc2O[C@@H]1CN(C)C(=O)C1CCOCC1	none (no result: BH1578 lux ind, FadD28 FP inh)
O=c1[nH][nH]c(=O)c2c1[nH]c(=S)n2Cc1ccccc1	TcdB inh 12
CCC(=O)Nc1ccc2c(c1)C(=O)N(C)[C@H]1CC[C@@H](CC(=O)NC3CCCC3)O[C@@H]1CO2	none (no result: BH1578 lux ind, FadD28 FP inh)
COc1ccc(-c2cn3cc(C)ccc3n2)cc1F	TcdB inh 20
O=C(N[C@H]1CC[C@H](CCNS(=O)(=O)c2ccc(Cl)cc2)O[C@H]1CO)c1cccc(F)c1	none (no result: BH1578 lux ind, FadD28 FP inh)
O=C(O)c1ccc2c(c1)C1C=CCC1C(c1cc3c(cc1Br)OCO3)N2 (configuration not stated)	none (no result: BioA inh)
CCOC(=O)c1sc(NC(=O)c2ccc(Cl)s2)cc1C	none
COc1ccc(C(=O)N2CCOCC2)cc1S(=O)(=O)N1CCCc2ccccc21	TcdB inh 12 (no result: BioA inh)
Cc1nn(CCc2nn[nH]n2)c2nc(-c3ccc(C4CCCCC4)cc3)cc(C(F)(F)F)c12	FadD28 FP inh 14.4 (no result: BioA inh)
CCOc1cc(/C=N/n2cnnc2)ccc1O	TcdB inh 16.5
O=c1[nH][nH]c2c(N=Cc3ccccc3O)ccc(F)c12	FadD28 FP inh 16.0
CCCCCCCC/C=C\CCCCCCCC(=O)NCCO	FadD28 FP inh 14.8
COc1ccc(C(=O)NCc2ccc(C)cc2)cc1S(=O)(=O)N1CCCc2ccccc21	FadD28 FP inh 9.9 (no result: TcdB inh)
Cc1onc(-c2c(F)cccc2Cl)c1C(=O)Nc1nccs1	none
CC(=O)n1cc([C@@H]2C=C(C(=O)N3CCN(Cc4ccccc4)CC3)O[C@H](OCCCCO)C2)c2ccccc21	none (no result: BH1578 lux ind, FadD28 FP inh)
CCc1nc2ccc(C(=O)NCCCn3ccnc3)cn2c1N(C)Cc1cc2ccccc2s1	FadD28 FP inh 9.2
O=C(O)Cc1ccc(N=Nc2c(O)c(C(=O)O)cc3ccccc23)cc1	FadD28 FP inh 13.6
O=C(CN1C(=O)NC2(CCOc3ccccc32)C1=O)c1ccc(Cl)cc1 (configuration not stated)	FadD28 FP inh 16
CN(c1ccccc1)S(=O)(=O)c1nnc(NC(=O)c2ccco2)s1	none
CCOCC(=O)Nc1cc(Cl)ccc1C	TcdB inh 10.4 (no result: BioA inh)
CN1c2ccc(-c3ccccc3)cc2[C@@H]2[C@@H](CCN2S(=O)(=O)c2ccccc2F)[C@@H]1CO	none (no result: BH1578 lux ind, FadD28 FP inh)
COc1ccccc1NC(=O)c1cc2ccc(O)cc2o/c1=N\O	FadD28 FP inh 18 (no result: TcdB inh)
CC1CCN(CC(=O)Nc2ccc(Br)cc2[N+](=O)[O-])CC1	none
CCN1CCN(Cc2ccc(NC(=O)c3ccc(C)c(NC(=O)C(=O)c4c[nH]c5ccccc45)c3)cc2C(F)(F)F)CC1	FadD28 FP inh 55.2!
CCC(=O)N1C[C@@H](O)COC[C@H]2O[C@H](CC(=O)NCc3cc(F)cc(F)c3)CC[C@@H]21	none (no result: BH1578 lux ind, FadD28 FP inh, TcdB inh)

Assay outcomes from PubChem BioAssay.
